# About 410 targets per protein were measured; listed, in parts, are those with the strongest signals and a random draw of the rest.
# B1: SUN4 (Saccharomyces cerevisiae), P53616 (protein)
# chain: MGSSHHHHHHSSGLVPRGSHNGSIYGDLADFSGPYEKFEDGTIPCGQFPSGQGVIPISWLDEGGWSGVENTDTSTGGSCKEGSYCSYACQPGMSKTQWPSDQPSDGRSIGGLLCKDGYLYRSNTDTDYLCEWGVDAAYVVSELSNDVAICRTDYPGTENMVIPTYVQAGDSLPLTVVDQDTYYTWQGLKTSAAYYVNNAGISVEDACVWGSSSSGVGNWAPLNFGAGSSDGVAYLSLIPNPNNGNALNFNVKIVAADDSSTVNGECIYENGSFSGGSDGCTVSVTAGKAKFVLYN
# Key:
# Assay in all cases: glycan array binding signal (z-score within array); higher = stronger binding
# Details in all cases: glycan notation: IUPAC condensed, linker removed; mutation: Q318A
# [1] = biological target: Fuc(a1-2)Gal(b1-3)GalNAc(b1-4)[Neu5Ac(a2-3)]Gal(b1-4)Glc
# Method in brief: (§1)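 Columns mapping to the same glycan were averaged after glycan names were converted to IUPAC-condensed notation. The data come from 3228 arrays in the Consortium for Functional Glycomics database, limited to those with an available protein sequence. Binding is reported as a within-array Z-score averaged across arrays of one protein sequence and across linkers.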
# [2] = biological target: Fuc(a1-2)Gal(b1-3)GlcNAc(b1-3)[Fuc(a1-2)Gal(b1-3)GlcNAc(b1-6)]GalNAc
# Method in brief: as §1
# [3] = biological target: Fuc(a1-2)Gal(b1-4)Fuc(a1-3)]GlcNAc(b1-2)Man(a1-3)[Fuc(a1-2)Gal(b1-4)[Fuc(a1-3)]GlcNAc(b1-2)Man(a1-6)]Man(b1-4)GlcNAc(b1-4)GlcNAc
# Method in brief: as §1
# Fuc(a1-2)Gal(b1-4)GlcNAc = biological target: Fuc(a1-2)Gal(b1-4)GlcNAc
# Method in brief: as §1
# [4] = biological target: Fuc(a1-2)Gal(b1-4)GlcNAc(b1-2)Man(a1-3)[Fuc(a1-2)Gal(b1-4)GlcNAc(b1-2)Man(a1-6)]Man(b1-4)GlcNAc(b1-4)GlcNAc
# Method in brief: as §1
# [5] = biological target: Fuc(a1-2)Gal(b1-4)GlcNAc(b1-3)Gal(b1-4)GlcNAc(b1-2)Man(a1-3)[Fuc(a1-2)Gal(b1-4)GlcNAc(b1-3)Gal(b1-4)GlcNAc(b1-2)Man(a1-6)]Man(b1-4)GlcNAc(b1-4)GlcNAc
# Method in brief: as §1
# [6] = biological target: Fuc(a1-2)[Gal(a1-3)]Gal(b1-4)GlcNAc(b1-2)Man(a1-3)[Fuc(a1-2)[Gal(a1-3)]Gal(b1-4)GlcNAc(b1-2)Man(a1-6)]Man(b1-4)GlcNAc(b1-4)GlcNAc
# Method in brief: as §1
# [7] = biological target: Fuc(a1-2)[GalNAc(a1-3)]Gal(b1-4)GlcNAc(b1-2)Man
# Method in brief: as §1
# [8] = biological target: Fuc(a1-2)[GalNAc(a1-3)]Gal(b1-4)GlcNAc(b1-3)Gal(b1-4)GlcNAc
# Method in brief: as §1
# [9] = biological target: Fuc(a1-2)[GalNAc(a1-3)]Gal(b1-4)GlcNAc(b1-3)GalNAc
# Method in brief: as §1
# [10] = biological target: Fuc(a1-3)[Gal(b1-4)]GlcNAc6S
# Method in brief: as §1
# Gal(a1-3)Gal(b1-4)GlcNAc = biological target: Gal(a1-3)Gal(b1-4)GlcNAc
# Method in brief: as §1
# Gal(a1-4)Gal(b1-4)Glc = biological target: Gal(a1-4)Gal(b1-4)Glc
# Method in brief: as §1
# [11] = biological target: Gal(b1-3)GalNAc(b1-4)Gal(b1-4)Glc
# Method in brief: as §1
# [12] = biological target: Gal(b1-3)GlcNAc(b1-3)Gal(b1-4)GlcNAc(b1-3)Gal(b1-4)GlcNAc(b1-2)[Gal(b1-3)GlcNAc(b1-3)Gal(b1-4)GlcNAc(b1-3)Gal(b1-4)GlcNAc(b1-6)]Man(a1-6)[Gal(b1-3)GlcNAc(b1-3)Gal(b1-4)GlcNAc(b1-3)Gal(b1-4)GlcNAc(b1-2)Man(a1-3)]Man(b1-4)GlcNAc(b1-4)[Fuc(a1-6)]GlcNAc
# Method in brief: as §1
# [13] = biological target: Gal(b1-3)GlcNAc(b1-6)Gal(b1-4)GlcNAc
# Method in brief: as §1
# [14] = biological target: Gal(b1-3)GlcNAc(b1-6)[Gal(b1-3)]GalNAc
# Method in brief: as §1
# Gal(b1-4)Gal = biological target: Gal(b1-4)Gal
# Method in brief: as §1
# Gal(b1-4)GlcNAc(b1-2)Man = biological target: Gal(b1-4)GlcNAc(b1-2)Man
# Method in brief: as §1
# [15] = biological target: Gal(b1-4)GlcNAc(b1-2)Man(a1-3)[Gal(b1-4)GlcNAc(b1-2)Man(a1-6)][GlcNAc(b1-4)]Man(b1-4)GlcNAc(b1-4)[Fuc(a1-6)]GlcNAc
# Method in brief: as §1
# [16] = biological target: Gal(b1-4)GlcNAc(b1-3)Gal(b1-4)GlcNAc(b1-3)Gal(b1-4)GlcNAc(b1-2)[Gal(b1-4)GlcNAc(b1-3)Gal(b1-4)GlcNAc(b1-3)Gal(b1-4)GlcNAc(b1-6)]Man(a1-6)[Gal(b1-4)GlcNAc(b1-3)Gal(b1-4)GlcNAc(b1-3)Gal(b1-4)GlcNAc(b1-2)Man(a1-3)]Man(b1-4)GlcNAc(b1-4)[Fuc(a1-6)]GlcNAc
# Method in brief: as §1
# [17] = biological target: Gal(b1-4)GlcNAc(b1-3)Gal(b1-4)GlcNAc(b1-3)Gal(b1-4)GlcNAc(b1-3)Gal(b1-4)GlcNAc(b1-3)Gal(b1-4)GlcNAc(b1-2)Man(a1-3)[Gal(b1-4)GlcNAc(b1-3)Gal(b1-4)GlcNAc(b1-3)Gal(b1-4)GlcNAc(b1-3)Gal(b1-4)GlcNAc(b1-3)Gal(b1-4)GlcNAc(b1-2)Man(a1-6)]Man(b1-4)GlcNAc(b1-4)[Fuc(a1-6)]GlcNAc
# Method in brief: as §1
# GalNAc(a1-3)GalNAc = biological target: GalNAc(a1-3)GalNAc
# Method in brief: as §1
# GalNAc(b1-4)Gal(b1-4)Glc = biological target: GalNAc(b1-4)Gal(b1-4)Glc
# Method in brief: as §1
# GalNAc(b1-4)GlcNAc = biological target: GalNAc(b1-4)GlcNAc
# Method in brief: as §1
# [18] = biological target: Glc(a1-6)Glc(a1-6)Glc(a1-6)Glc
# Method in brief: as §1
# [19] = biological target: GlcNAc(b1-2)Man(a1-3)[GlcNAc(b1-2)Man(a1-6)]Man(b1-4)GlcNAc(b1-4)GlcNAc
# Method in brief: as §1
# [20] = biological target: GlcNAc(b1-2)[GlcNAc(b1-6)]Man(a1-6)[GlcNAc(b1-2)Man(a1-3)]Man(b1-4)GlcNAc(b1-4)[Fuc(a1-6)]GlcNAc
# Method in brief: as §1
# [21] = biological target: GlcNAc(b1-3)Gal(b1-4)GlcNAc(b1-6)[GlcNAc(b1-3)Gal(b1-3)]GalNAc
# Method in brief: as §1
# [22] = biological target: GlcNAc(b1-4)GlcNAc(b1-4)GlcNAc
# Method in brief: as §1
# [23] = biological target: GlcNAc(b1-6)Gal(b1-4)GlcNAc
# Method in brief: as §1
# Kdn(a2-3)Gal(b1-3)GalNAc = biological target: Kdn(a2-3)Gal(b1-3)GalNAc
# Method in brief: as §1
# [24] = biological target: Man(a1-3)[Man(a1-6)]Man(a1-6)[Man(a1-3)]Man
# Method in brief: as §1
# [25] = biological target: Neu5Ac(a2-3)Gal(b1-3)GalNAc(b1-4)Gal(b1-4)Glc
# Method in brief: as §1
# [26] = biological target: Neu5Ac(a2-3)Gal(b1-3)GlcNAc(b1-2)[Neu5Ac(a2-3)Gal(b1-3)GlcNAc(b1-4)]Man(a1-6)[Neu5Ac(a2-3)Gal(b1-3)GlcNAc(b1-2)Man(a1-3)]Man(b1-4)GlcNAc(b1-4)GlcNAc
# Method in brief: as §1
# [27] = biological target: Neu5Ac(a2-3)Gal(b1-4)GlcNAc
# Method in brief: as §1
# [28] = biological target: Neu5Ac(a2-3)Gal(b1-4)GlcNAc(b1-2)Man
# Method in brief: as §1
# [29] = biological target: Neu5Ac(a2-3)Gal(b1-4)GlcNAc(b1-3)[Neu5Ac(a2-3)Gal(b1-4)GlcNAc(b1-6)]GalNAc
# Method in brief: as §1
# [30] = biological target: Neu5Ac(a2-3)Gal(b1-4)GlcNAc(b1-6)[Gal(b1-3)]GalNAc
# Method in brief: as §1
# [31] = biological target: Neu5Ac(a2-3)Gal(b1-4)[Fuc(a1-3)]GlcNAc(b1-2)Man
# Method in brief: as §1
# [32] = biological target: Neu5Ac(a2-3)Gal(b1-4)[Fuc(a1-3)]GlcNAc(b1-6)[Neu5Ac(a2-3)Gal(b1-3)]GalNAc
# Method in brief: as §1
# [33] = biological target: Neu5Ac(a2-6)Gal(b1-4)GlcNAc(b1-2)Man(a1-3)[Gal(b1-4)GlcNAc(b1-2)Man(a1-6)]Man(b1-4)GlcNAc(b1-4)GlcNAc
# Method in brief: as §1
# [34] = biological target: Neu5Ac(a2-6)Gal(b1-4)GlcNAc(b1-2)Man(a1-3)[Man(a1-6)]Man(b1-4)GlcNAc(b1-4)GlcNAc
# Method in brief: as §1
# [35] = biological target: Neu5Ac(a2-6)Gal(b1-4)GlcNAc(b1-2)[Neu5Ac(a2-6)Gal(b1-4)GlcNAc(b1-4)]Man(a1-3)[GlcNAc(b1-4)][Neu5Ac(a2-6)Gal(b1-4)GlcNAc(b1-2)[Neu5Ac(a2-6)Gal(b1-4)GlcNAc(b1-6)]Man(a1-6)]Man(b1-4)GlcNAc(b1-4)GlcNAc
# Method in brief: as §1
# [36] = biological target: Neu5Ac(a2-6)Gal(b1-4)GlcNAc(b1-3)Gal(b1-4)GlcNAc
# Method in brief: as §1
# [37] = biological target: Neu5Ac(a2-6)GlcNAc(b1-4)GlcNAc(b1-4)GlcNAc
# Method in brief: as §1
# Neu5Gc(a2-6)GalNAc = biological target: Neu5Gc(a2-6)GalNAc
# Method in brief: as §1
binder,measurement,setting,value
B1,glycan array binding signal (z-score),[1],-0.245
same,glycan array binding signal (z-score),[2],0.442
same,glycan array binding signal (z-score),[3],2.65
same,glycan array binding signal (z-score),Fuc(a1-2)Gal(b1-4)GlcNAc,-0.67
same,glycan array binding signal (z-score),[4],-0.18
same,glycan array binding signal (z-score),[5],1.88
same,glycan array binding signal (z-score),[6],-0.077
same,glycan array binding signal (z-score),[7],-0.198
same,glycan array binding signal (z-score),[8],0.152
same,glycan array binding signal (z-score),[9],0.641
same,glycan array binding signal (z-score),[10],0.316
same,glycan array binding signal (z-score),Gal(a1-3)Gal(b1-4)GlcNAc,-0.246
same,glycan array binding signal (z-score),Gal(a1-4)Gal(b1-4)Glc,2.25
same,glycan array binding signal (z-score),[11],-0.46
same,glycan array binding signal (z-score),[12],2.21
same,glycan array binding signal (z-score),[13],-0.212
same,glycan array binding signal (z-score),[14],-0.256
same,glycan array binding signal (z-score),Gal(b1-4)Gal,-0.573
same,glycan array binding signal (z-score),Gal(b1-4)GlcNAc(b1-2)Man,0.857
same,glycan array binding signal (z-score),[15],-0.281
same,glycan array binding signal (z-score),[16],1.61
same,glycan array binding signal (z-score),[17],2.04
same,glycan array binding signal (z-score),GalNAc(a1-3)GalNAc,-1.37
same,glycan array binding signal (z-score),GalNAc(b1-4)Gal(b1-4)Glc,1.66
same,glycan array binding signal (z-score),GalNAc(b1-4)GlcNAc,0.304
same,glycan array binding signal (z-score),[18],0.21
same,glycan array binding signal (z-score),[19],-0.045
same,glycan array binding signal (z-score),[20],2.54
same,glycan array binding signal (z-score),[21],0.161
same,glycan array binding signal (z-score),[22],0.057
same,glycan array binding signal (z-score),[23],-0.7
same,glycan array binding signal (z-score),Kdn(a2-3)Gal(b1-3)GalNAc,-0.503
same,glycan array binding signal (z-score),[24],1.55
same,glycan array binding signal (z-score),[25],1.67
same,glycan array binding signal (z-score),[26],1.64
same,glycan array binding signal (z-score),[27],-0.355
same,glycan array binding signal (z-score),[28],0.689
same,glycan array binding signal (z-score),[29],2.5
same,glycan array binding signal (z-score),[30],-0.111
same,glycan array binding signal (z-score),[31],-0.965
same,glycan array binding signal (z-score),[32],3.41
same,glycan array binding signal (z-score),[33],-0.494
same,glycan array binding signal (z-score),[34],-1
same,glycan array binding signal (z-score),[35],-0.64
same,glycan array binding signal (z-score),[36],-0.838
same,glycan array binding signal (z-score),[37],-0.241
same,glycan array binding signal (z-score),Neu5Gc(a2-6)GalNAc,-0.69

# Source: the supplement of paper PMC8728848
